# From PubChem
# The list is not random: actives were taken first. Their share in the collection is about 1.9%.
# PGE2 EP2 inh = inhibitors of human EP2 prostaglandin E2 receptor | P43116 | C6 glioma cells expressing human EP2, cAMP TR-FRET; cells stimulated with saturating PGE2 | inhibition, % at 25 µM | hit rate 0.52% among 260,000;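 active = percent inhibition above 40 after rounding to a whole number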;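 also: rat C6 glioma host cells with rolipram phosphodiesterase inhibitor present; the protocol text gives 20 µM as final concentration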
# Target sequence (P43116 whole entry, looked up): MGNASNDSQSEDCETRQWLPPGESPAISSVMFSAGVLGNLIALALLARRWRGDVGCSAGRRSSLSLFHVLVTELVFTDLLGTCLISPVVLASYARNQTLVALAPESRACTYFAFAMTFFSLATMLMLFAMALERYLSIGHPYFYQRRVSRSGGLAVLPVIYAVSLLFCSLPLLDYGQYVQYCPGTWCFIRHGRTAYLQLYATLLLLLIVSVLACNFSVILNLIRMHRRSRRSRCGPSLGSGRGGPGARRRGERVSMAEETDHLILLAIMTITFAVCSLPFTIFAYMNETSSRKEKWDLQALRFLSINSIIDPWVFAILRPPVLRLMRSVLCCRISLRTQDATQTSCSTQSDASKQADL
# S1P4 agonist = human S1P4 receptor agonism; S1P4-expressing cell line, agonist reporter assay; activation, % at 4.98 µM; O95977; hit rate 0.35% among 220,000; in the data active = activation above about 11%
# S1P3 antagonist = blocks the human S1P3 receptor. Q99500. CHO S1P3 NFAT-BLA reporter, FRET fluorescence, antagonist mode. inhibition, % at 4.98 µM. hit rate 0.27% among 170,000;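 active = inhibition above the plate cutoff, the mean inhibition of test wells on that plate plus 3 SD, cut at about 28% in these data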;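 also: cells challenged with S1P at its EC80 of 0.8 µM; blue over green emission ratio from cleaved BLA substrate after 4 h stimulation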
# EP2 modulator = EP2 receptor (human) modulation. P43116. EP2-expressing cells, cAMP HTRF FRET, PGE2 co-stimulation. induction, % at 25 µM. hit rate 0.83% among 260,000. AID 940;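 active = compounds whose cAMP rise, as percent of the full-agonist control response, exceeds 60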;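 also: rat C6 glioma line stably carrying human EP2 under a CMV promoter; the protocol text gives 20 µM as final concentration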
# S1P4 antagonist = antagonists of human S1P4 receptor; hit rate 0.26% among 220,000; O95977; inhibition, % at 4.98 µM; AID 1510; S1P4-expressing cells, antagonist mode, reporter read-out; in the data active = inhibition above about 29%
# EP2 cAMP induct = human EP2 receptor cAMP induction, negative in counter-screens; shares compounds with EP2 modulator; C6 glioma EP2 cells, cAMP HTRF induction; plus low (about EC15) PGE2 agonist; calls only at 20 µM (by protocol); hit rate 47% among 1,300;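 active = cAMP induction above 50% in the main assay while under 30% in all four parallel counter assays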;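 also: rat C6 glioma cells stably expressing human EP2 receptor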
# Numbers stand for hits; i = inactive; nt = not tested or not shown; + = active, no number; ! = a repeat was not active.
SMILES,PGE2 EP2 inh,S1P4 agonist,S1P3 antagonist,EP2 modulator,S1P4 antagonist,EP2 cAMP induct
Nc1ccn([C@H]2O[C@@H](COP(=O)(O)O)[C@H](O)[C@H]2O)c(=O)n1,i,nt,nt,i,nt,nt
CCC1C/C(=C/c2ccco2)C(=O)/C(=C/c2ccco2)C1 (centres undefined),i,i,i,68,i,i
O=c1cc(N2CCCCC2)c(-c2ccccc2)nn1Cc1ccccc1,i,i,i,82,i,+
COc1ccc(Nc2nc(N)c([N+](=O)[O-])c(NCc3ccccc3)n2)cc1,i,i,i,i,i,nt
COC(=O)c1c(NC(=O)c2ccc(Br)s2)sc2c1CCC2,i,i,i,67,i,i
Cc1ccc(OC2=NS(=O)(=O)c3ccccc32)cc1,i,i,nt,i,i,nt
O=C(CN(Cc1cccs1)C(=O)Cn1nnc(-c2ccc(F)cc2)n1)NC1CCCC1,i,nt,nt,i,nt,nt
Cc1nc2ccccc2nc1SCC(=O)N1CCC(C)CC1,i,i,nt,65,i,i
COC(=O)c1ccc(-c2ccco2)n1Cc1cccc(C)c1,i,i,nt,77,i,+
CCc1cc(-c2[nH]ncc2-c2ccc3c(c2)OCO3)c(O)cc1O,nt,i,i,i,i,i
O=C(CN1C2CCC1CC(NC(=O)Nc1ccccc1)C2)NC1CC1 (centres undefined),i,nt,nt,i,nt,nt
Cn1cccc1/C=C1\CC(C(C)(C)C)C/C(=C\c2cccn2C)C1=O (centres undefined),i,i,nt,71,i,+
CCOC(=O)c1c(NC(=O)c2cccs2)sc(C)c1CC,i,i,i,i,i,i
COc1ccccc1/C=C(/C(=O)OCC(=O)Nc1ccccc1C(C)C)c1ccccc1,i,i,i,68,i,+
COC(=O)c1cn(Cc2cccc(C)c2)nn1,i,i,i,i,i,nt
CC1(C)Cc2nc3nc(SCC(=O)Nc4ccccc4)nc(N)c3cc2CO1,i,i,i,71,i,+
O=C(N/N=C/c1ccc[nH]1)c1ccccc1OCc1ccccc1Cl,i,i,i,66,i,+
CC(C)(C)NC(=O)C(c1ccc(Cl)cc1)N(Cc1cccs1)C(=O)c1csnn1 (centres undefined),i,nt,nt,i,nt,nt
COc1cccc(-c2nc(-c3ccc(NC(=O)c4cccnc4)cc3)no2)c1,i,i,i,i,i,nt
C=CCSc1nc2ccccc2c(=O)n1Cc1ccco1,i,nt,nt,70,nt,i
c1cncc(-c2nc(N3CCOCC3)c3c4c(sc3n2)CCC4)c1,i,i,i,i,i,i
FC(F)(F)c1cc(-c2ccccc2)nc2nc(N3CCOCC3)sc12,i,i,i,67,i,+
COc1ccccc1CN(C)CC(=O)Nc1ccccc1-c1ccccc1,i,i,i,71,i,+
OC(Cc1ccccc1)(Cc1ccccc1)c1ccccc1,i,nt,nt,i,nt,i
Cn1c(SCC(=O)Nc2ccccc2C(F)(F)F)nc2sc3c(c2c1=O)CCCC3,i,nt,nt,i,nt,nt
SMILES,PGE2 EP2 inh,S1P4 agonist,S1P3 antagonist,EP2 modulator,S1P4 antagonist,EP2 cAMP induct
COc1ccc(-c2noc(C3CCCN(C(=O)c4ccc(F)cc4)C3)n2)cc1OC (centres undefined),i,nt,nt,i,nt,nt
O=C(c1ccccc1)c1ccc2c3c1cccc3c(=O)n1c3ccccc3nc21,i,nt,nt,i,nt,nt
Cc1cc2ccccc2nc1SCC(=O)NC1CCCC1,i,i,i,77,i,i
CCn1c(=S)[nH]c2c(c1=O)C(C)(C)Cc1ccccc1-2,i,i,i,66,i,i
CCNC(=O)c1c(NC(=O)c2cccs2)sc2c1CCCC2,i,nt,nt,i,nt,nt
CCOC(=O)c1c(C=O)c(C)n(Cc2ccccc2Cl)c1C,i,i,nt,72,i,i
O=C(Cn1nc(-c2cccnc2)oc1=O)N1CCN(c2ccccc2)CC1,i,nt,nt,i,nt,nt
O=C(NC1CCCCCCC1)NC1CCCCC1,i,i,nt,i,i,nt
CCOC(=O)c1c(NC(=O)c2cccs2)sc2c1CCCC2,i,i,nt,i,i,i
CCC(=O)Oc1ccc(C(CC)C(CC)c2ccc(OC(=O)CC)cc2)cc1 (centres undefined),i,i,i,69,i,+
CC1CCCN(C(=O)CSc2cnc3ccccc3n2)C1 (centres undefined),i,i,nt,68,i,i
O=C(Cc1ccc(Cl)cc1)Nc1ccccc1Sc1ccccc1,i,i,i,75,i,+
Cc1cccnc1NC(=O)Nc1cccc(C(F)(F)F)c1,i,i,i,i,i,nt
O=C1NC2(CCN(C(=O)CCCn3cnc4ccccc4c3=O)CC2)Oc2ccccc21,nt,nt,nt,i,nt,nt
O=C(NCc1ccco1)c1ccc(=O)[nH]n1,i,i,nt,67,i,i
NS(=O)(=O)c1ccc(NCc2cnc3ccccc3n2)cc1,i,nt,nt,71,nt,i
Cc1ncc(-c2ccncc2)c(C2CCCN(C(=O)Cc3cccs3)C2)n1 (centres undefined),nt,nt,nt,i,nt,nt
COC(=O)c1c(NC(=O)C2CC2)sc2c1CCCC2,i,i,i,i,i,i
O=S1(=O)N=C(N(CCO)/N=C/C=C/c2ccccc2)c2ccccc21,i,i,i,72,i,+
CCOC(=O)c1sc2nc3c(SCC(=O)O)cc(C(=O)c4cc(F)ccc4O)cn3c(=O)c2c1C,i,i,i,77,i,+
O=C(O)CNC(=S)N(Cc1ccccc1)Cc1cccs1,i,i,i,i,i,nt
Cc1cccc(NC2=C/C(=N/S(=O)(=O)c3cccs3)c3ccccc3C2=O)c1,i,i,i,i,i,nt
Cc1cc2ccccc2nc1SCC(=O)NC1CCCCC1,i,i,i,70,i,i
Cc1ccccc1S(=O)(=O)c1c(C)cc(C)n(CC(C)C)c1=O,i,i,nt,70,i,+
COCC(=O)Nc1sc2c(c1C(=O)OC)CCC(C)C2 (centres undefined),i,i,i,70!,i,i
SMILES,PGE2 EP2 inh,S1P4 agonist,S1P3 antagonist,EP2 modulator,S1P4 antagonist,EP2 cAMP induct
O=C(c1ccccc1)N1N=C(c2ccccc2)CC1c1ccccc1O (centres undefined),i,i,i,85,i,+
CCOC(=O)C1=C(N)N2C(=O)C(C)SC2=C(C(=O)OCC)C1c1ccc(O)cc1 (centres undefined),i,i,i,i,i,nt
Cc1ccc(/C=C/c2nc3ccccc3c(=O)n2CCc2ccccc2)cc1,i,i,i,81,i,+
Cc1ccc(CNC(=O)C2CCCN(c3ncccn3)C2)cc1 (centres undefined),i,nt,nt,i,nt,nt
CC(OC(=O)c1oc2ccccc2c1COc1ccccc1)C(=O)NC(N)=O (centres undefined),i,i,i,70,i,i
CN(C)c1ncc(S(=O)(=O)c2ccc(Cl)cc2)c(-c2ccc(Cl)cc2Cl)n1,nt,i,nt,i,i,nt
CCOc1nc(-c2ccc(C)cc2)ccc1-c1noc(COC)n1,i,i,i,i,i,nt
CCN1/C(=C/c2ccc3cc(OC)ccc3[n+]2CC)Sc2cc(NC(C)=O)ccc21,i,nt,nt,i,nt,nt
Cc1csc(C23CC4CC(CC(C4)C2)C3)n1,i,nt,nt,i,nt,nt
COc1ccc2c(c1)NC1(CCCN(C(=O)C3CC=CCC3)C1)c1cccn1-2 (centres undefined),i,nt,nt,i,nt,nt
Cn1nnc2cc(NC(=O)Nc3ccc4ccccc4c3)ccc21,i,nt,nt,i,nt,nt
